In PubChem BioAssay (NCATS):
Results filed as inconclusive are left out. Active and inactive are the calls of the source. The call rests on the fitted dose curve; in most records, active means well fitted curve in the direction sought with a large enough effect; inconclusive means small, poorly fitted or top-dose-only effect, or another doubt; inactive means no such curve, though single readings can be large; an effect the other way counts as inactive or inconclusive. Where a SMILES comes first, the peptide text is derived from it.

Key:
[1] = biological target: Glutathione peroxidase 1 (Homo sapiens) (UniProt P07203); assay: Primary qHTS Assay for Inhibitors of Recombinant Selenoprotein Glutathione Peroxidase 1 (GPX1) (AID 1845191); further: nearly all actives have a fitted effect of over 65% in size; on activity, negative = inhibition: on the % scale 0 is the no-effect control and ±100 the full control effect
Sequence of Glutathione peroxidase 1 (Homo sapiens) (P07203 whole entry, looked up): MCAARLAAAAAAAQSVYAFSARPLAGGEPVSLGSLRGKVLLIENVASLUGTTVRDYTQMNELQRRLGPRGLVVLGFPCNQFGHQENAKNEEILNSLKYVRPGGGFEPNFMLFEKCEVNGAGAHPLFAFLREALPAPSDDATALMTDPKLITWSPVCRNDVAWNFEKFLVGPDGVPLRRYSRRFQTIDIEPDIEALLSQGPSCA
Summary of the method: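 10 nM GPX1 + cpd, 30 min RT; start w/ 1 mM GSH, 0.5 mM cumene hydroperoxide, 0.5 mM NADPH, 100 nM GR, 0.01% BSA; buffer 50 mM Tris-HCl pH 7.5, 2 mM EDTA, 150 mM NaCl; Fl 340/450, 0 & 15 min.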

[2] = biological target: Phospholipid hydroperoxide glutathione peroxidase GPX4 (Homo sapiens) (UniProt P36969); assay: Primary qHTS Assay for Inhibitors of Recombinant Selenoprotein Glutathione Peroxidase 4 (GPX4) (AID 1845192); further: nearly all actives have a fitted effect of over 65% in size; further: potency means the concentration at half of the fitted maximal effect; on activity change, negative = inhibition: series mostly up to about 50 µM; on the % scale 0 is the no-effect control and ±100 the full control effect
Sequence of Phospholipid hydroperoxide glutathione peroxidase GPX4 (Homo sapiens) (P36969 whole entry, looked up): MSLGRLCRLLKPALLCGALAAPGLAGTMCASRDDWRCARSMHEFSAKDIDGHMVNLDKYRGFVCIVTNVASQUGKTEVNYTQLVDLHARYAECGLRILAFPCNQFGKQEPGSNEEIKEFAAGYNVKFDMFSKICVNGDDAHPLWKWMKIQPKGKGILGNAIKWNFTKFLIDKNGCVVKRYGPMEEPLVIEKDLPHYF
Summary of the method: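 NADPH consumption, followed by fluorescence at 340/450 nm between 0 and 15 min, reports GPX4 activity via coupled glutathione reductase (100 nM). Enzyme 200 nM was pre-exposed to compound 30 min; 0.5 mM cumene hydroperoxide and 1 mM GSH served as substrates.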

[3] = biological target: Luciferin 4-monooxygenase (Photinus pyralis) (UniProt P08659); assay: Primary firefly luciferase (FLuc) qHTS assay for identification of artifact compounds. (AID 1845220); further: nearly all actives have a fitted effect of over 60% in size;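 on activity change, negative = inhibition: series mostly up to about 54 µM; plate controls were DMSO vehicle for no effect and no enzyme for full effect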
Summary of the method: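 Compounds sat 15 min at room temperature with 10 uM luciferin and 10 uM ATP (pH 7.6 Tris acetate). Firefly luciferase (10 nM final) was then added, and luminescence was read 5 min later. Data normalized to no-enzyme and DMSO controls were Hill-fitted.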

[4] = Primary fluorescence-based thiol-reactive (MSTI) qHTS assay for identification of artifact compounds. (AID 1845221); further: nearly all actives have a fitted effect of over 65% in size; further: potency means the concentration at half of the fitted maximal effect;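 on activity change, negative = thiol reactive: series mostly up to about 54 µM; thiol-reactive compounds lower the probe fluorescence signal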
Summary of the method: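 In PBS pH 7.4 with 2% DMSO, each compound met 4 uM MSTI for one hour at ambient temperature, shielded from light, before fluorescence detection.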

[5] = tested on: Nanoluciferase (engineered Oplophorus gracilirostris luciferase); assay: Primary Nanoluciferase (NLuc) qHTS assay for identification of artifact compounds. (AID 1845222);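 further: series mostly up to about 54 µM; 0% = DMSO and -100% = no enzyme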
Summary of the method: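 Luminescence from secreted NLuc (filtered, 1:55-diluted S16 cell medium) read 5 min after Nano-Glo substrate; compounds preincubated 15 min, RT. Hill fits of inhibition normalized to DMSO and no-enzyme.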

C[C@@H]1O[C@@H](O[C@H]2[C@H](OC(=O)[C@]34CCC(C)(C)C[C@H]3C3=CCC5[C@@]6(C)C[C@H](O)[C@H](O[C@@H]7O[C@H](CO)[C@@H](O[C@@H]8O[C@H](CO)[C@@H](O)[C@H](O)[C@H]8O)[C@H](O)[C@H]7O)[C@@](C)(CO)C6[C@H](O)C[C@@]5(C)[C@]3(C)C[C@H]4O)OC[C@H](O)[C@@H]2O)[C@H](O)[C@H](O)[C@H]1O[C@@H]1OC[C@@H](O)[C@H](O[C@@H]2OC[C@](O)(CO)[C@H]2O)[C@H]1O (stereo partly drawn)
inactive: activity, negative = inhibition [1] -19.6% [at 9.52 µM] | activity change, negative = inhibition [2] -11% [at 9.73 µM] | activity change, negative = inhibition [3] -27.8% [at 11.6 µM] | activity change, negative = thiol reactive [4] -12.6% [at 11.5 µM] | activity, negative = inhibition [5] 2.77% [at 11.6 µM]

CC(C)c1cc2c(c(O)c1O[C@@H]1O[C@H](CO)[C@@H](O)[C@H](O)[C@H]1O)CC1(O)CCC(O)C(C)(C)C1CC2 (stereo partly drawn)
active: Potency [4] 9.22 µM
inactive: Potency [1] | Potency [2] | Potency [3] | Potency [5]

CC(=O)N(CC(C)C(=O)O)c1c(I)cc(I)c(N)c1I (stereo not drawn)
inactive: Potency [1] | Potency [2]

C/C=C(\C)C(=O)O[C@@H](C)[C@H]1CC[C@]2(O)C3CCC4C[C@@H](OC5CC(OC)C(OC6CC(OC)C(OC7CC(OC)C(OC8OC(C)C(OC9OC(CO)C(O)C(O)C9O)C(OC)C8O)C(C)O7)C(C)O6)C(C)O5)CC[C@]4(C)C3[C@H](O)[C@@H](O)[C@]12C (stereo partly drawn)
inactive: outcome [1] inactive [at 9.52 µM] | activity change, negative = inhibition [2] -0.387% [at 9.73 µM] | outcome [3] inactive [at 11.6 µM] | activity change, negative = thiol reactive [4] 94.5% [at 11.5 µM] | activity, negative = inhibition [5] 0.355% [at 11.6 µM]

C/C=C(\C)C(=O)O[C@@H]1CC2[C@@H](CC=C3C[C@@H](O[C@H]4C[C@H](OC)[C@H](O[C@H]5C[C@H](OC)[C@H](O[C@H]6C[C@H](OC)[C@H](O[C@H]7C[C@@H](OC)[C@H](O[C@@H]8O[C@H](CO)[C@@H](O)[C@H](O)[C@H]8O)[C@@H](C)O7)[C@@H](C)O6)[C@@H](C)O5)[C@@H](C)O4)CC[C@@]32C)[C@@]2(O)CC[C@H](C(C)=O)[C@@]12C (stereo partly drawn)
inactive: activity, negative = inhibition [1] -14% [at 9.52 µM] | activity change, negative = inhibition [2] -7.77% [at 9.73 µM] | activity change, negative = inhibition [3] 2.2% [at 11.6 µM] | activity change, negative = thiol reactive [4] 10.3% [at 11.5 µM] | activity, negative = inhibition [5] 4.8% [at 11.6 µM]

CCOc1ccc2c(c1)C(C)=CC(C)(C)N2
inactive: Potency [1]
active: Potency [2] 31.6 µM

O=C(O)c1cc(O)c2cccc(O)c2c1O[C@@H]1O[C@H](CO)[C@@H](O)[C@H](O)[C@H]1O
inactive: Potency [1] | Potency [2] | Potency [3]
active: Potency [4] 2.07 µM

CO[C@@]12CC3[C@@H]([C@@H](O)[C@@H](OC(C)=O)C4[C@](C)(COC(C)=O)CCC[C@]34C)[C@@H](C)C1=CC(=O)O2 (stereo partly drawn)
inactive: Potency [1] | Potency [2] | Potency [3] | Potency [4]

CC1(C)CCC2(C(=O)OC3OC(COC4OC(CO)C(O)C(O)C4O)C(O)C(O)C3O)CCC3(C)C(=CCC4C5(C)CCC(O)C(C)(C(=O)O)C5CCC43C)C2C1O (stereo not drawn)
inactive: Potency [1] | Potency [2] | activity change, negative = inhibition [3] 2.78% [at 11.6 µM] | activity change, negative = thiol reactive [4] 16.4% [at 11.5 µM] | activity, negative = inhibition [5] 2.66% [at 11.6 µM]

O=C(OCc1cccc(O)c1O[C@@H]1O[C@H](CO)[C@@H](O)[C@H](O)[C@H]1O)C1(O)C(=O)C2C=CC1C1C=CC(=O)C(O)(C(=O)OCc3cccc(O)c3O[C@@H]3O[C@H](CO)[C@@H](O)[C@H](O)[C@H]3O)C21 (stereo partly drawn)
inactive: Potency [1] | Potency [2] | outcome [3] inactive [at 11.6 µM] | activity change, negative = thiol reactive [4] 11.6% [at 11.5 µM] | activity, negative = inhibition [5] 1.93% [at 11.6 µM]

CC(C)(C)C(=O)OCOC(=O)[C@@H]1N2C(=O)[C@@H](N=CN3CCCCCC3)[C@H]2SC1(C)C
inactive: Potency [1] | Potency [2]

COc1cc(C/C(=C/NC(C)=O)N(CC(=O)Cc2ccccc2)C(C)=O)cc2c1OCO2
inactive: Potency [1] | Potency [2] | Potency [3] | Potency [4] | Potency [5]

C[C@@H](O)[C@H](N)C(=O)N1CCC[C@H]1C(=O)N1CCC[C@H]1C(=O)N[C@H](C(N)=O)[C@@H](C)O (H-TPPT-NH2)
inactive: outcome [1] inactive [at 9.52 µM] | activity change, negative = inhibition [2] 2.51% [at 9.73 µM] | activity change, negative = inhibition [3] 3.24% [at 11.6 µM] | activity change, negative = thiol reactive [4] -5.11% [at 11.5 µM] | activity, negative = inhibition [5] 4.97% [at 11.6 µM]

C[C@@H]1O[C@@H](O[C@H]2[C@H](O[C@H]3CC[C@@]4(C)C(CC[C@]5(C)C4CC=C4[C@@H]6CC(C)(C)CC[C@]6(C(=O)O)CC[C@]45C)[C@]3(C)CO)OC[C@H](O)[C@@H]2O)[C@H](O)[C@H](O[C@@H]2OC[C@@H](O)[C@H](O)[C@H]2O)[C@H]1O (stereo partly drawn)
inactive: Potency [1] | Potency [2] | outcome [3] inactive [at 11.6 µM] | activity change, negative = thiol reactive [4] 366% [at 11.5 µM] | activity, negative = inhibition [5] 0.957% [at 11.6 µM]

OC[C@H]1O[C@@H](Oc2ccc(O)c3cccc(O)c23)[C@H](O)[C@@H](O)[C@@H]1O
inactive: Potency [1] | Potency [2] | Potency [3]
active: Potency [4] 0.927 µM

CC1(C)CC[C@]2(C(=O)O[C@@H]3O[C@H](CO)[C@@H](O)[C@H](O)[C@H]3O)CC[C@]3(C)C(=CCC4[C@@]5(C)C[C@@H](O)[C@H](O)[C@@](C)(CO)C5CC[C@]43C)C2C1 (stereo partly drawn)
inactive: Potency [1] | Potency [2] | Potency [3] | Potency [4] | Potency [5]

COc1cc(-c2cccc(O)c2)cc2c1OCO2
inactive: Potency [1] | Potency [2] | Potency [3] | Potency [5]
active: Potency [4] 26.7 µM

CC(C(=O)O)C1CCC2(C)C3C(=O)C=C4C(CCC(=O)C4(C)C)C3(C)CCC12C (stereo not drawn)
inactive: Potency [1] | Potency [2] | Potency [3] | Potency [4] | Potency [5]

CCC(C)/C=C(C)/C=C/C1=CC2=C(Cl)C(=O)C(C)(OC(C)=O)C(=O)C2=CN1CCCC(=O)O (stereo not drawn)
active: Potency [4] 0.367 µM
inactive: Potency [1] | Potency [2] | Potency [3] | Potency [5]
